PubChem BioAssay (NCI)
Several values for one entry are separate records, joined by “and”; a condition that tells them apart may be missing. Equal entries are not always repeated. This is part of a sample that, as a whole, favours compounds with a hit. Of some 83,000 tested, about 20% had one in any assay.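 Note: values are percent growth. 100 is the growth of untreated cells, values between 100 and 0 indicate rising inhibition; between -100 and 0 indicates cell death.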 A number with no mark means an inactive call. Activity calls are given as the source filed them. How the source made its calls: active means growth percent below 10; inactive means the rest.

Each compound was assayed on HL-60(TB) leukemia (assay: NCI-60 one-dose screen, 48 h (100 = growth as untreated, 0 = no growth, -100 = all killed)). Details: 10 µM unless noted.

With CCCCCC(=O)N1c2ccccc2NC2=C(C(=O)CC(c3ccc(OC)c(OC)c3)C2)C1c1ccc(C(F)(F)F)cc1 (centres undefined) as the compound, how does the growth read?
Its growth is 45.4%.

For NC(=O)C1CC2C=CC1C2 (centres undefined), which growth is on record?
Its growth is 108% and 106%.

For CC1=NC2=CC=CC3=NC(C(Cl)(Cl)Cl)=NC(=N1)N23, which growth is on record?
The growth was 25.2%.

With O=c1c2ccccc2c2nccn2c2cc(Cl)ccc12 as the compound, how does the growth read?
The growth was 30.3%.

For COc1cc(-c2nc3cc(Cl)c(Cl)cc3[nH]2)ccc1OCC(=O)N=Nc1c(O)[nH]c2ccc([N+](=O)[O-])cc12, which growth is on record?
Its growth is 94.9%.

For CN1CCN(Cc2ccc(NC(=O)c3ccc(C#N)c(C#Cc4cnc(N)c5ncccc45)c3)cc2C(F)(F)F)CC1, which growth is on record?
The growth was 60.8%.

How did the growth turn out when CCOc1ccccc1/C=N\N=C(\N)N/N=C/c1ccccc1OCC was run?
Its growth is -7.32% (active).

For COc1ccc(-c2c(C)noc2-c2ccc(O)cc2O)cc1, which growth is on record?
The growth was 64.9%.

How did the growth turn out when CCOc1ccc2nc(-c3cccc(OCC(=O)NC(C)C)c3)nc(Nc3ccc(-c4cn[nH]c4)cc3)c2c1 was run?
The growth was 2.3% (active).

CCOC(=O)c1cc(CC)sc1NC(=O)CC(C)=O was tested. Which growth did it give?
The growth was 51.4%.

How did the growth turn out when CCCCCCCCCCCC(=O)OCCNC(=O)C[n+]1ccccc1 was run?
The growth was 100%.

CCOC(=O)c1cn2c3c(cc(F)cc3c1=O)C(CC)c1ccccc1C2 (centres undefined) was tested. Which growth did it give?
The growth was 94.9%.

Which growth does the source give for COc1cc(-c2nnc(-c3nc(-c4cc(OC)c(OC)c(OC)c4)n4ccccc34)o2)ccc1N here?
Its growth is 64.8%.

How did the growth turn out when CC1(C)CC[C@]2(C(=O)O)CC[C@]3(C)C(=CC[C@@H]4[C@@]5(C)C/C(=C/O)C(=O)C(C)(C)[C@@H]5CC[C@]43C)[C@@H]2C1 was run?
Its growth is 4.77% (active).

For Cc1cc(CC(=O)O)n(C)c1C(=O)c1ccc(Cl)cc1, which growth is on record?
The growth was 105%.

For CNC(=O)c1cc(Oc2ccc(CC(=O)Nc3cc(C(C)(C)C)cn3C)cc2)ccn1, which growth is on record?
The growth was 77.5%.

For COc1ccc(Cl)cc1Nc1nc(C(F)(F)F)ccc1C(=O)N/N=C/c1cc(OC)c(OC)c(OC)c1, which growth is on record?
The growth was -32.3% (active).

For O=C(/C(=C\c1ccc([N+](=O)[O-])cc1)S(=O)Cc1ccc(Cl)cc1)c1ccc(Cl)cc1 (centres undefined), which growth is on record?
Its growth is 59.4%.

With CCOC(=O)c1cc(C(=O)c2cc(OC)c(OC)c(OC)c2)n2ccc(-c3ccncc3)cc12 as the compound, how does the growth read?
Its growth is 65%.

O=C1NCc2ccc3c(-c4cccc(Cl)c4)c[nH]c3c21 was tested. Which growth did it give?
The growth was -4.05% (active).

How did the growth turn out when CCCCCCCCCCCC[n+]1ccc(C(N)=O)cc1 was run?
The growth was -26.3% (active).

COc1ccc(Nc2nnc(SCc3ccccc3F)s2)cc1 was tested. Which growth did it give?
Its growth is 86%.

With CC1(C)CC2(C)CC(=O)C1C(C(=O)O)C2C(=O)O (centres undefined) as the compound, how does the growth read?
Its growth is 97.9%.

c1ccc(CNc2nc(Nc3ccc(-c4nc5ccccc5[nH]4)cc3)c3cn[nH]c3n2)cc1 was tested. Which growth did it give?
The growth was -4.71% (active).

With Clc1ccc2c(c1)C(N1CCNCC1)=Nc1ccccc1O2 as the compound, how does the growth read?
Its growth is 50.7%.

Which growth does the source give for COc1ccc(-c2cnc(N)nc2-c2ccc(OC)cc2O)cc1 here?
Its growth is 79%.

How did the growth turn out when O=C(COc1ccc(-c2nc3ccccc3[nH]2)cc1)N=Nc1c(O)[nH]c2ccc(Cl)cc12 was run?
Its growth is 39.9%.

For Cc1cc(N=Nc2ccc(C)c(N=Nc3cc(C)c(N)cc3N)c2)c(N)cc1N, which growth is on record?
Its growth is 99.9% and 82.5%.

For Nc1c(C(=O)c2ccc(Br)cc2)sc2nc3c(cc12)CCCC3, which growth is on record?
The growth was 94.7%.

Which growth does the source give for Nc1ccccc1SC(CC(=O)c1ccccc1)c1cccc([N+](=O)[O-])c1 (centres undefined) here?
Its growth is 96.8% and 88.5%.

Which growth does the source give for COc1cc(-c2nnc(-c3c(-c4ccc(F)cc4)nc4ccccn34)o2)cc(OC)c1OC here?
Its growth is 102%.

How did the growth turn out when COC(=O)/C=C\C(=O)OC was run?
The growth was 90.5%.

For Clc1ccc(-c2ccc(CNCC3CCNCC3)o2)c(-c2ccccc2)c1, which growth is on record?
The growth was -62.3% (active).

How did the growth turn out when CC(=O)c1cc2c(N)c(C(=O)Nc3cncc4ccccc34)sc2nc1C was run?
The growth was 91.6%.

For O=[N+]([O-])c1cccc2cc(S(=O)(=O)O)ccc12, which growth is on record?
Its growth is 76.9%.

For CN1C(=O)CNC(=O)[C@H](NC(=O)c2nc3ccccc3cc2O)CSSC[C@H]1C(=O)NCCCc1nc2ccccc2cc1O, which growth is on record?
Its growth is -44.3% (active).

How did the growth turn out when CC(C)NCCCCCNc1cc(O)cc2cccnc12 was run?
Its growth is -43.6% (active).

How did the growth turn out when CC(=O)Oc1ccc(C2(c3ccc(OC(C)=O)cc3)C(=O)Nc3ccccc32)cc1 was run?
The growth was 75.5% and 119%.

For Nc1nc2ncc(CCNc3ccc(C(=O)NC(CCC(=O)O)C(=O)O)cc3)nc2c(=O)[nH]1 (centres undefined), which growth is on record?
Its growth is 144%.
